Compounds without any hit were thinned out: in the full panel of roughly 79,000, 15% have a hit. A number with no mark means an inactive call. Active and inactive are the calls of the source. No stated cut-off is given here; in the data, active means growth inhibition above about 70%; inactive means the rest.
Assays:
[1] = NCI Yeast Anticancer Drug Screen. Data for the rad50 strain (AID 155);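 further: 0% = growth of vehicle-only cultures of the same strain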; settings: S. cerevisiae rad50 strain growth inhibition, hits give high values
Summary of the method: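 Cells are treated with compound, grown, and their growth is then scored against vehicle-only cultures of the same repair-deficient yeast strain.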

[2] = NCI Yeast Anticancer Drug Screen. Data for the mec2-1 strain (AID 157); settings: S. cerevisiae mec2-1 strain, hits give high values
Summary of the method: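 mec2-1 yeast strain, carrying an alteration in DNA damage repair or cell cycle control, was exposed to compounds; growth inhibition was measured relative to vehicle-treated controls.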

[3] = NCI Yeast Anticancer Drug Screen. Data for the sgs1 mgt1 strain (AID 161);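 further: 0% = growth of cultures given vehicle only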; settings: S. cerevisiae sgs1 mgt1 strain, hits give high values
Summary of the method: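 This yeast growth screen uses a strain with defined DNA-repair lesions; compound-treated growth is compared with vehicle-treated growth.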

[4] = NCI Yeast Anticancer Drug Screen. Data for the cln2 rad14 strain (AID 165);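 further: 0% = growth equal to vehicle treated cultures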; settings: S. cerevisiae cln2 rad14 strain, hits give high values
Summary of the method: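 Yeast carrying cln2 and rad14 alterations (cell cycle control and DNA damage repair) were exposed to compounds. Growth inhibition was measured against vehicle-treated controls.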

[5] = NCI Yeast Anticancer Drug Screen. Data for the bub3 strain (AID 167); settings: S. cerevisiae bub3 mutant strain, hits give high values
Summary of the method: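 Part of a panel of yeast mutants defective in DNA damage repair or cell cycle regulation. Each strain is grown with compound, and inhibition is calculated relative to solvent-treated cultures.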

[6] = NCI Yeast Anticancer Drug Screen. Data for the mlh1 rad18 strain (AID 175); settings: S. cerevisiae mlh1 rad18 strain growth inhibition, hits give high values
Summary of the method: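 Growth inhibition of the yeast strain was measured after compound exposure and expressed relative to vehicle-treated controls. The strain carries defined defects in DNA damage repair.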

[7] = at 5.0 µM (retest, dose inferred, filed as 0.5)
[8] = at 50.0 µM (retest, dose inferred, filed as 5.0)

SMILES	growth inhibition [1, 7]	growth inhibition [1, 8]	growth inhibition ([1]; at 50.0 µM)	growth inhibition [2, 7] [%]	growth inhibition [2, 8]	growth inhibition ([2]; at 50.0 µM)	growth inhibition [3, 7]	growth inhibition [3, 8]	growth inhibition ([3]; at 50.0 µM)	growth inhibition [4, 7] [%]	growth inhibition [4, 8]	growth inhibition ([4]; at 50.0 µM)	growth inhibition [5, 7]	growth inhibition [5, 8]	growth inhibition ([5]; at 50.0 µM)	growth inhibition [6, 7]	growth inhibition [6, 8]	growth inhibition ([6]; at 50.0 µM)
O=[N+]([O-])c1ccc(N2CCN(Cc3ccccc3)CC2)c2c1no[n+]2[O-]	50%	97% (active)	90.1% (active)	18	98% (active)	93.1% (active)	34%	92% (active)	89.5% (active)	4	22%	72.5% (active)	11%	78% (active)	90% (active)	39%	97% (active)	88.3% (active)
Cc1ccccc1NC(=O)Cc1csc2[n+]1C(=O)/C(=C/c1ccc([N+](=O)[O-])cc1)S2	22%	28%	15.7%	29	33%	-6.7%	-14%	-4%	39.6%	-2	7%	-27.7%	8%	4%	8.95%	25%	37%	20.5%
OCCOSCCO	5%	-4%	-0.05%	2	-4%	-14.1%	-8%	-2%	10.2%	6	2%	15.8%	2%	6%	-6.5%	–	–	–
Nc1ccc(Oc2ccccc2)c(Cl)c1	10%	91% (active)	97.6% (active)	-15	30%	92.5% (active)	4%	61%	97.6% (active)	3	60%	93.5% (active)	69%	52%	90.5% (active)	7%	72% (active)	98% (active)
Oc1ccc2c(c1)CCc1ccccc1-2	37%	98% (active)	95.6% (active)	36	98% (active)	75.5% (active)	11%	88% (active)	95.8% (active)	1	98% (active)	99.2% (active)	83% (active)	99% (active)	98.8% (active)	75% (active)	98% (active)	99.5% (active)
O=[N+]([O-])CC(O)c1ccccc1 (stereo unspecified)	4%	26%	98.4% (active)	-1	-3%	52.2%	-2%	1%	50.2%	-2	-1%	98.6% (active)	-2%	1%	50.9%	–	–	–
O=C(/C(Cl)=N/O)c1ccc(-c2ccccc2)cc1	8%	97% (active)	99.3% (active)	5	98% (active)	59.4%	2%	98% (active)	95.5% (active)	15	93% (active)	99.2% (active)	6%	97% (active)	99.7% (active)	13%	97% (active)	99.3% (active)
O=[N+]([O-])c1ccc([I+]c2ccccc2)cc1	86% (active)	96% (active)	82.8% (active)	40	95% (active)	86% (active)	77% (active)	96% (active)	87.2% (active)	30	87% (active)	82.9% (active)	61%	96% (active)	88.2% (active)	82% (active)	95% (active)	–
CC12CCC(O)CC1=CCC1C2CCC2(C)C3=NN=CC3CC12 (stereo unspecified)	38%	99% (active)	96.6% (active)	16	100% (active)	99.4% (active)	35%	100% (active)	98.5% (active)	7	100% (active)	99.2% (active)	31%	100% (active)	99.3% (active)	50%	100% (active)	99.5% (active)
Cc1cc2cccnc2c2ncccc12	34%	98% (active)	99% (active)	9	99% (active)	99.2% (active)	5%	98% (active)	99.1% (active)	-9	98% (active)	97.5% (active)	21%	99% (active)	99.3% (active)	25%	99% (active)	98.7% (active)
CC1CC(C)(C)OB(OC(C)CC(C)(C)OB2OC(C)CC(C)(C)O2)O1 (stereo unspecified)	-4%	-35%	9.6%	-1	-39%	15.7%	-4%	-35%	22.6%	2	-43%	83% (active)	1%	-33%	17.7%	0%	-34%	-32.9%
O=C1Nc2ccc(Br)cc2C1=O	-8%	95% (active)	96.9% (active)	-31	64%	99.7% (active)	-5%	42%	99.8% (active)	-6	36%	66.9%	-13%	98% (active)	99.4% (active)	–	–	–
CCOC(=O)C1C(C(C)C)C2(C#N)C(=N)OC1(C)C2(C#N)C#N (stereo unspecified)	15%	63%	44.8%	6	53%	52.2%	19%	58%	49.8%	6	37%	30.2%	14%	62%	39.5%	18%	72% (active)	42.5%
CC(=O)N1CC(=O)NC1=S	-10%	-18%	69.6%	-11	-14%	39.9%	-5%	-17%	25.3%	-4	7%	53.1%	-36%	-12%	5.45%	-24%	-33%	67.3%
Oc1ccc(Br)cc1Sc1cc(Br)ccc1O	6%	99% (active)	87.9% (active)	28	99% (active)	99.7% (active)	26%	100% (active)	99.7% (active)	14	98% (active)	99.4% (active)	16%	99% (active)	99.2% (active)	53%	99% (active)	99.5% (active)
O=C1/C(=C/c2ccccc2)CCC/C1=C\c1ccccc1	27%	60%	83.8% (active)	29	77% (active)	86.6% (active)	36%	72% (active)	82.3% (active)	21	52%	80.3% (active)	41%	69%	84.8% (active)	58%	76% (active)	–
O=C1C=Cc2ccccc2/C1=C/c1nc(-c2ccccc2)oc1O	-2%	97% (active)	89.5% (active)	-15	98% (active)	91.8% (active)	17%	97% (active)	49.5%	2	97% (active)	86.5% (active)	0%	98% (active)	92.7% (active)	5%	97% (active)	90% (active)
COc1cc(NCc2ccc3nc(N)nc(N)c3c2C)cc(OC)c1OC (tested in a mixture with another compound)	24%	54%	12.3%	18	87% (active)	51.8%	12%	31%	43.2%	23	23%	2.8%	17%	24%	5.05%	–	–	–
CC(C)(C)c1ccc(CCO)cc1	-10%	7%	33.5%	-2	-4%	5.35%	-3%	-5%	12.2%	-2	-4%	-8.05%	0%	6%	-4.15%	-5%	2%	19.9%
Cc1ccc(/C=N/Nc2cc(C)c3cccc(C)c3n2)s1	9%	94% (active)	89.3% (active)	-1	95% (active)	92.6% (active)	3%	93% (active)	92% (active)	3	95% (active)	90.3% (active)	4%	97% (active)	90.8% (active)	13%	93% (active)	90% (active)
